Laboratory results as given in PubChem BioAssay AID1645855 (Buhrlage Lab, Dana-Farber Cancer Institute and Novartis …, 2021).
Among all 47,000 compounds or so, about 3,100 (6.6%) were called active. Shown is part of a subset that was picked to be rich in actives. Unmarked numbers belong to inactive results. No stated cut-off is given here; in the data, active means inhibition above about 30%; inactive means the rest.

Target: Ubiquitin carboxyl-terminal hydrolase 17-like protein 5 (Homo sapiens) (UniProt A8MUK1)
Experiment: inhibitors of human USP17 deubiquitinase (AID 1645855)
Conditions: purified USP17, Ub-rhodamine cleavage fluorescence, 3 h; at 50 µM; hits give high values

Sequence of Ubiquitin carboxyl-terminal hydrolase 17-like protein 5 (Homo sapiens) (A8MUK1 whole entry, looked up): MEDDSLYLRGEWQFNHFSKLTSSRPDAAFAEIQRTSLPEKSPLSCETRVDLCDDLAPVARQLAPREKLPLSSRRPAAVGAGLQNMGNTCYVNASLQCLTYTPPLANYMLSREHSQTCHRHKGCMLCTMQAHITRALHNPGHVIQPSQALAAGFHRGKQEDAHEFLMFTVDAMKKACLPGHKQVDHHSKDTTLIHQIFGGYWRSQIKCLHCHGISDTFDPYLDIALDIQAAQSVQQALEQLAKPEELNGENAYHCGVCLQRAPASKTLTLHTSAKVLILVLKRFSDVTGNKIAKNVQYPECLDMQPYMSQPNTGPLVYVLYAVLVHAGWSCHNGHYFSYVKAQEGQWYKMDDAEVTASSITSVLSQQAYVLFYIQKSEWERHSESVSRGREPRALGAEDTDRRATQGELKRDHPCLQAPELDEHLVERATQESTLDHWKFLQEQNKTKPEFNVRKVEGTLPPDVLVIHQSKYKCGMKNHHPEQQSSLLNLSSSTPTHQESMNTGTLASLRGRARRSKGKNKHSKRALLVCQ

Structure (SMILES)	inhibition
Cc1nn(-c2ccc(F)cc2F)c2c1C(C(=O)c1cc3ccccc3o1)CC(=O)N2 (stereo unspecified)	31.3% (active)
O=C1CN(C(=O)c2cccc3ccccc23)C(c2ccc(F)cc2)c2cc(Br)ccc2N1 (stereo unspecified)	2.94%
CNC(=O)c1cnn2c(C3CCCN(c4ncccn4)C3)ccnc12 (stereo unspecified)	2.6%
O=C(c1ccco1)[C@@H]1[C@@H]2C(=O)N(c3cccc([N+](=O)[O-])c3)C(=O)[C@@H]2C2c3ccccc3C=CN21 (stereo partly specified)	-7.36%
Cc1noc(C)c1COc1cccc(C(=O)NC(C)c2cc3ccccc3o2)c1 (stereo unspecified)	1.56%
Cc1c(CC(=O)NCC(=O)O)c(=O)oc2c(C)c(O)ccc12	-3.52%
O=C(OCc1ccccc1F)c1cc(-c2ccccc2)nc2ccccc12	7.27%
CC(=O)c1ccc(NC(=O)C(C)Sc2nnc(COc3ccc(C)cc3)n2Cc2ccccc2)cc1 (stereo unspecified)	7.66%
Clc1cc2nc(N3CCN(c4ccccn4)CC3)c3nncn3c2cc1Cl	31.5% (active)
COc1ccccc1CNC(=O)C1CCN(S(C)(=O)=O)c2ccccc2O1 (stereo unspecified)	1.45%
CSc1ccccc1NC(=O)c1ccc(N2CCCC2)nn1	56.7% (active)
CCc1ccc(C(=O)Cn2c(N3CCOCC3)nc3ccccc32)cc1	-2.13%
Cc1nnc(OCC(=O)Nc2ccc(OC(F)(F)F)cc2)c2ccccc12	77.7% (active)
CC1CCCN(C(=O)c2cc(S(=O)(=O)N3CCCCC3)ccc2Cl)C1 (stereo unspecified)	-1.66%
Cc1ccc(C(=O)N(Cc2cc(=O)[nH]c3ccccc23)C(C)C)cc1F	0.00655%
COc1ccc(CC(=O)Nc2cnc(-c3ccccc3)nc2)cc1	2.89%
COc1ccc(CCC(=O)Nc2ccc3nc(N4CCOCC4)cc(C)c3c2)cc1	33.3% (active)
CC1(C)Cc2cccc(OCC(=O)NCC(F)(F)F)c2O1	4.4%
COc1cccc(C(=O)N2CCN(c3nc(-c4ccc(Cl)cc4)no3)CC2)c1OC	8.11%
O=C1CNC(=O)N1CC(O)Cn1c2ccc(Br)cc2c2cc(Br)ccc21 (stereo unspecified)	40.1% (active)
Cn1c(=O)c(N2CCC(C(=O)NCc3ccc(F)cc3)CC2)nc2cccnc21	16.8%
CC(C)Oc1ccc(CNC(=O)C2CCCN(c3ccc(N4CCOCC4)nn3)C2)cc1 (stereo unspecified)	-6.08%

Structure (SMILES)	inhibition
CCC1(c2ccccc2)NC(=O)N(CC(=O)Nc2ccc(C)c([N+](=O)[O-])c2)C1=O (stereo unspecified)	-6.64%
Cc1nc2cc(C(=O)NCc3ccccn3)ccc2n1-c1cccc(F)c1	0.0347%
COc1ccc(C(=O)NCC(=O)Nc2nc3ccccc3[nH]2)c(C)c1	46.9% (active)
O=S(=O)(Cc1ccccc1)N1CC2(CCN(CC3CCCC3)CC2)C1	0.208%
CC(CCc1ccccc1)NC(=O)/C=C/c1cccc([N+](=O)[O-])c1 (stereo unspecified)	6.91%
NC(=O)c1ccccc1OCC(=O)Nc1cc(Cl)ccc1Oc1ccccc1	-1.08%
COc1ccc(-c2nc(-c3cccs3)no2)cc1OC	-2.65%
COc1ccc(CN2CCN(C(=O)c3ccc4c(c3)OCO4)CC2)cn1	-5.73%
CC1=NS(=O)(=O)N(Cc2ccccc2)C=C1C(=O)Nc1cc(F)ccc1F	-4.7%
CC1CCN(c2nc(F)c3c(c2F)S(=O)(=O)CCN3Cc2cccnc2)CC1	50.9% (active)
O=C(Nc1ccc(Cl)cc1F)c1cc(-c2ccccn2)n[nH]1	83.2% (active)
CN(Cc1cccnc1)Cc1ccc(N2CCC(NC(=O)c3ccc4c(c3)OCO4)CC2)nc1	-12%
c1ccc(Nc2cc(CC3CCN(Cc4cnc[nH]4)CC3)ncn2)nc1	-12.1%
COc1ccc(CCNC(=O)Cn2c(=O)n(CC3CCC(C(=O)NC4CCCC4)CC3)c(=O)c3ccccc32)cc1OC (stereo unspecified)	9.89%
CCCC(=O)N1CCC(c2cc(=O)[nH]c(-c3ccccn3)n2)C1 (stereo unspecified)	-51.9%
Cc1nc2ccccc2c(=O)n1CC(=O)N1CCCc2ccccc21	4.34%
CNS(=O)(=O)c1ccc(CNC(=O)c2cc(-c3ccc(C)cc3)no2)cc1	65% (active)
CCN1CCN(C(=O)c2cccn2Cc2noc(-c3ccc(C)cc3)n2)CC1	-1.85%
CS(=O)(=O)Nc1cccc(C#CCN)c1	-24.2%
CN1CC(c2ncn[nH]2)c2cc(C(=O)NCc3cccc(F)c3)ccc21 (stereo unspecified)	8.47%
CC(=O)Nc1ccc(-n2cnc(C(=O)N3CCN(c4cccc(C)c4)CC3)c2)nc1	-7.95%
COc1ccc(NS(=O)(=O)c2cc(NC(=O)/C=C/c3cccc(OC)c3)ccc2OC)cc1	-3.35%

Structure (SMILES)	inhibition
COCCN(CCOC)S(=O)(=O)c1ccc(C(=O)Nc2sccc2C(N)=O)cc1	7.55%
Cc1sc(NC(=O)c2ccc(S(=O)(=O)N(C)CC3CCCO3)cc2)c(C(N)=O)c1C (stereo unspecified)	40.5% (active)
COC(=O)c1cc2c(ccn2C)n1CC(=O)N1CCN(Cc2ccc3c(c2)OCO3)CC1	-63.5%
Cc1ccc(Cn2cc(-c3noc(-c4ccc[nH]4)n3)nn2)cc1	0.022%
O=C1CCC(=O)N(O)CCCCCNC(=O)CCC(=O)N(O)CCCCCNC(=O)CCC(=O)N(O)CCCCCN1	23.5%
COc1ccc(-c2noc(-c3cc4c(COC(C)=O)cnc(C)c4oc3=O)n2)cc1	-158%
CCn1c(=O)c(CCC(=O)N2CCN(c3ccccc3)CC2)nc2c(C)nn(-c3ccccc3)c21	5.12%
O=S(=O)(NCc1nc2cccnc2n1C1CC1)c1ccccc1F	9.68%
OCc1cc2c([nH]c3ccccc32)c([C@@H](O)CO)n1	-4.94%
CCc1nc(SCC(=O)Nc2cccc3ccccc23)c2oc3ccccc3c2n1	30.1% (active)
CC(NC(=O)c1ccc2c(c1)OCCO2)c1ccc2c(c1)OCCCO2 (stereo unspecified)	-21.9%
Cn1c(CCNC(=O)c2ccc(C(C)(C)C)cc2)nc2cccnc21	-167%
O=C(c1cccnc1)N1CCN(c2cc(-c3ccccc3)[nH]n2)CC1	-26.3%
CC(NC(=O)c1csc(C(=O)NC2CC2)n1)c1ccc(F)cc1 (stereo unspecified)	7.32%
O=C1NCCCCC1NS(=O)(=O)c1ccc2c(c1)CCO2 (stereo unspecified)	2.39%
CN1[C@@H](CCC(=O)N2CCN(c3ccccc3)CC2)CNC(=O)[C@H]2NCC[C@H]21	7.19%
CC(=O)Nc1ccc(S(=O)(=O)NCCSc2ccc(C)cc2)cc1	-12.3%
CC1(C)Cc2c(c(-c3ccco3)nc3sc4c(SCCCc5ccccc5)ncnc4c23)CO1	69.7% (active)
CCN(CC)c1nc2ccccc2nc1C(=O)Nc1ccc(N2CCOCC2)cc1	-6.91%
CC(Oc1ccc2c3c(c(=O)oc2c1)CCC3)C(=O)NCC(=O)N1CC[C@@]2(O)CCCC[C@H]2C1 (stereo partly specified)	10.3%
O=C(N[C@@H](C(=O)O)c1ccccc1)[C@@H](Cc1ccccc1)n1c(=O)[nH]c2ccccc2c1=O	9.14%
O=C(Nc1ccc(F)cc1)C1CCCN(C(=O)c2cc(-c3ccccn3)n[nH]2)C1 (stereo unspecified)	-40%

Structure (SMILES)	inhibition
CC(C)c1nnc(NC(=O)C2CC(=O)N(CCc3ccc(F)cc3)C2)s1 (stereo unspecified)	5.74%
CC(=O)c1ccc(N2CCN(C(=O)c3ccc4noc(-c5ccccc5)c4c3)CC2)cc1	-0.00315%
CNc1cnc(CC2CCCN(C(=O)c3scnc3C)CC2)cn1 (stereo unspecified)	-9.92%
O=C(CN1C(=O)c2cccnc2Sc2ccccc21)Nc1ccc(F)cc1F	-19.9%
CCCC(=O)Nc1nc2ccc(CCC(=O)NCc3ccc(F)cc3)cc2s1	65.3% (active)
O=C(O)COCC(=O)Nc1scc2c1c(=O)oc1ccccc12	15.1%
CC(C)(C)C(=O)Nc1ccc(SCc2nnc(-c3ccccc3)o2)cc1	2.2%
CC(=O)N1CC(C)Oc2cc(S(=O)(=O)Nc3ccc(C)cc3C)ccc21 (stereo unspecified)	6.48%
Cc1ccn2c(NCCc3ccccc3)c(-c3ccc(O)cc3)nc2c1	20.5%
COc1ccc(CCNC(=O)c2ccc3ccccc3c2)cc1OC	-2.29%
CCOc1ccc(NC(=S)Nc2ccc(Cc3ccncc3)cc2)cc1	7.13%
Cc1ccc(-c2nnc(CCC(=O)O)o2)cc1	-26.7%
CCn1c(SCc2cccc(C)c2)nnc1-c1cnccn1	10.7%
CCOC(=O)C1(Cc2cc(-c3ccccc3F)no2)CCN(CC)CC1	-12.6%
CC1=C(c2ccc(F)cc2)S(=O)(=O)N=C1Nc1ccccc1Cl	22.6%
COc1ccc(-c2noc(-c3ccc(N(C)Cc4ccco4)nn3)n2)cc1	30.7% (active)
CC(=O)CCCSc1ncnc2c1sc1nc(N3CCOCC3)c3c(c12)CC(C)(C)OC3	16.1%
COc1ccc(NC(=O)C2=C(C)Nc3ncnn3C2c2cccc(OCc3ccc(F)cc3)c2)c(OC)c1 (stereo unspecified)	51.9% (active)
O=C1Nc2ccccc2C1c1c(-c2ccccc2Cl)[nH]c2[nH]c(=O)[nH]c(=O)c12 (stereo unspecified)	8.48%
Cc1cc(F)ccc1NC(=O)Cc1n[nH]c(Cc2ccccc2)n1	-9.74%
